How the values were obtained:
Test in all cases: fraction of edited reads among all mapped reads; higher = more Cas9 editing
Conditions in all cases: mESC; 2uM; 72 h treatment, harvest day 5
[1] = compound: CC(=O)O/N=C1\C(=O)N(Cc2cc(Cl)ccc2Cl)c2ccc(Cl)cc21
[2] = compound: CC(C)(C#N)c1ccc(N2C(=O)OCc3cnc4ccc(-c5cnc6ccccc6c5)cc4c32)cc1
[3] = compound: CCCCOc1c(C(=O)c2c(F)cc(C)cc2F)c[nH]c2nncc1-2
[4] = compound: CCN1CCN(CC(=O)Nc2ccc(-c3cccc4c(=O)cc(N5CCOCC5)oc34)c3sc4ccccc4c23)CC1
[5] = compound: CCc1c2c(nc3ccc(OC(=O)N4CCC(N5CCCCC5)CC4)cc13)-c1cc3c(c(=O)n1C2)COC(=O)[C@]3(O)CC [Irinotecan HCl Trihydrate]
[6] = compound: CCn1c(=O)c(-c2ccc(Cl)cc2Cl)cc2cnc(Nc3ccc(N4CCNCC4)c(F)c3)nc21
[7] = compound: CNc1ccc([N+](=O)[O-])c(Nc2ccc3[nH]ncc3c2)n1
Rifapentine = compound: CO[C@H]1/C=C/O[C@@]2(C)Oc3c(C)c(O)c4c(O)c(c(/C=N/N5CCN(C6CCCC6)CC5)c(O)c4c3C2=O)NC(=O)/C(C)=C\C=C\[C@H](C)[C@H](O)[C@@H](C)[C@@H](O)[C@@H](C)[C@H](OC(C)=O)[C@@H]1C [Rifapentine]
[8] = compound: COc1ccccc1-c1cc(Nc2cccc(CS(N)(=O)=O)c2)ncn1
[9] = compound: Cc1cc(C)nc(SCC(=O)Nc2ncc(Cc3cccc4ccccc34)s2)n1
[10] = compound: Cc1ccc(C(=O)NCCCCCC(=O)Nc2ccccc2N)cc1
Tucidinostat (Chidamide) = compound: Nc1cc(F)ccc1NC(=O)c1ccc(CNC(=O)/C=C/c2cccnc2)cc1 [Tucidinostat (Chidamide)]
Pemetrexed = compound: Nc1nc2[nH]cc(CCc3ccc(C(=O)N[C@@H](CCC(=O)O)C(=O)O)cc3)c2c(=O)[nH]1 [Pemetrexed]
[11] = compound: Nc1ncnc2c1c(-c1cnc3[nH]ccc3c1)nn2C1CCCC1
[12] = compound: O=C(c1cccc(Cl)c1F)N1CCN(Cc2cccc(Nc3nccs3)n2)CC1
Kenpaullone = compound: O=C1Cc2c([nH]c3ccc(Br)cc23)-c2ccccc2N1 [Kenpaullone]
Genistein = compound: O=c1c(-c2ccc(O)cc2)coc2cc(O)cc(O)c12 [Genistein]
[13] = compound: C[C@@H]1CN(CC(=O)Nc2ccc3c(c2)Cc2cccc(-c4cc(=O)cc(N5CCOCC5)o4)c2S3)C[C@H](C)O1
[14] = compound: Cc1cccc(CC(=O)N2CCc3c2ccc(-c2cn(C)c4ncnc(N)c24)c3F)n1
[15] = compound: NC(=O)c1ccc2nc(-c3ccc(Oc4ccc(Cl)cc4)cc3)[nH]c2c1 [Chk 2 inhibitor II (BML-277)]

Target	fraction of edited reads among all mapped reads [1]	fraction of edited reads among all mapped reads [2]	fraction of edited reads among all mapped reads [3]	fraction of edited reads among all mapped reads [4]	fraction of edited reads among all mapped reads [5]	fraction of edited reads among all mapped reads [6]	fraction of edited reads among all mapped reads [7]	fraction of edited reads among all mapped reads (Rifapentine)	fraction of edited reads among all mapped reads [8]	fraction of edited reads among all mapped reads [9]	fraction of edited reads among all mapped reads [10]	fraction of edited reads among all mapped reads (Tucidinostat (Chidamide))	fraction of edited reads among all mapped reads (Pemetrexed)	fraction of edited reads among all mapped reads [11]	fraction of edited reads among all mapped reads [12]	fraction of edited reads among all mapped reads (Kenpaullone)	fraction of edited reads among all mapped reads (Genistein)	fraction of edited reads among all mapped reads [13]	fraction of edited reads among all mapped reads [14]	fraction of edited reads among all mapped reads [15]
31.0 (DMSO control at this site: 1-bp insertion 0.315, MH deletion 0.329, edited 0.026) ACCTCCACAGGCTGGGTGGCCCGGAGGCTGGGCGGCCCGGAGGCTGGGCTGGGCGAGTATC	0.0285	0.0243	0.0286	0.0119	0.0428	0.0286	0.0363	0.0504	0.0355	0.0451	0.0289	0.0207	0.0406	0.0296	0.0243	0.0456	0.026	–	–	–
7.0 (DMSO control at this site: 1-bp insertion 0.128, MH deletion 0.374, edited 0.098) TACTCAACCGAGACCTACGCGAACCGAAATCGTATGCCGGTGCGCAAGCAGGGCTGGCGTC	0.117	0.115	0.118	0.0615	0.161	0.0955	0.135	0.19	0.126	0.173	0.0971	0.1	0.1	0.096	0.0816	0.195	0.124	0.0557	0.138	0.128
15.0 GCGCCTCCAATGACCCAGTGGGATCCTACTCCATAATGGGATCCTGGGGATTCCTCGCTCC	0.105	0.0725	–	–	–	–	–	0.107	–	0.136	0.0776	0.0802	–	–	–	–	0.132	–	–	–
23.0 AGAACAAAGCGCTCATATAACGATATGGGGGGTTATGGGGGGTTGAATTGCTTCAGCACGA	–	–	–	–	–	–	0.981	–	–	–	–	–	–	–	0.94	–	–	–	–	–
41.0 (DMSO control at this site: 1-bp insertion 0.022, MH deletion 0.754, edited 0.115) AAAGAGACAGCAGGTATGAATCCATCTTCCTGACCCTTGGGACCAGCCGGGGCAGTGAAGC	0.135	0.15	0.152	0.0542	0.19	0.126	0.162	0.23	0.171	0.227	0.138	0.121	0.12	0.113	0.0798	0.25	0.169	0.0671	0.172	0.157
26.0 (DMSO control at this site: 1-bp insertion 0.518, MH deletion 0.262, edited 0.026) AGGGCGCGCCCCACGCACTCTGCGGCAAGTCCCTCTGCGGCAAGTCCTCGGCCCGGAAGAC	0.0291	0.0255	0.0319	0.0118	0.0344	0.0242	0.0263	0.0398	0.0351	0.0413	0.0319	0.0295	0.0225	0.0266	0.0221	0.0413	0.0338	0.0296	0.0384	0.0384
32.0 (DMSO control at this site: 1-bp insertion 0.03, MH deletion 0.85, edited 0.898) AGAAGTCCAGGATCAGGGGGACTGGGGTCGGGAGGGTGGGGCAGGAAGGAAGCCAGAATCA	0.893	0.917	0.893	0.793	0.944	0.929	0.921	0.946	0.934	0.946	0.904	0.9	0.87	0.891	0.849	0.951	0.923	0.841	0.925	0.917
22.0 (DMSO control at this site: 1-bp insertion 0.573, MH deletion 0.229, edited 0.045) CTGATGGTTGAAGGATTTAGCCGGGGTCCTAGACGCCGGGGTCCTAGACGAAAGGGCCACG	0.0447	0.0542	0.0455	0.0167	0.0664	0.0371	0.0513	0.0926	0.0709	0.0884	0.0476	0.0454	0.056	–	0.0278	0.117	0.0556	0.0389	0.0695	0.0586
1.0 (DMSO control at this site: 1-bp insertion 0.521, MH deletion 0.323, edited 0.141) GTGTCACAGTGCACGAGTGACGGGATAATGTGCTGACAGGTAATTGATAGGCTTCCAACTT	0.144	0.154	0.163	0.0521	0.194	0.145	0.207	0.256	0.203	0.243	0.141	0.14	0.132	0.176	0.112	0.33	0.159	0.152	0.218	0.174
16.0 (DMSO control at this site: 1-bp insertion 0.172, MH deletion 0.29, edited 0.05) CGGACTGCACACATGGGTAGGATCGTGCACGCGAGGTAGGATCGTGCACGCGAAGTTATTC	0.0491	0.0603	0.0612	0.0319	0.079	0.0596	0.0609	0.0951	0.076	0.0974	0.052	0.0541	0.0594	0.0586	0.043	0.128	0.0716	0.0437	0.0804	0.0597
